Data: PubChem BioAssay (Tox21)
Unmarked numbers belong to inactive results. Inconclusive results are not listed. A call without a number means that no potency is given here. Calls of active or inactive are those of the source. Unless noted, calls come from the whole dose curve; as a rule, active = well fitted curve in the direction sought with a large enough effect in the repeat runs; inconclusive = weak or mixed curves; inactive = no such curve, though single readings can be large; an effect the other way counts as inactive or inconclusive.

Legend:
[1] = biological target: Thyrotropin-releasing hormone receptor (Homo sapiens) (UniProt P34981); assay: qHTS assay to identify small molecule agonists of the thyrotropin-releasing hormone receptor (TRHR) signaling pathway (AID 1346891; calls by dose curve;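 note: HEK293 cells expressing TRHR with calcium dye readout; series mostly up to about 58 µM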)
Sequence of Thyrotropin-releasing hormone receptor (Homo sapiens) (P34981 whole entry, looked up): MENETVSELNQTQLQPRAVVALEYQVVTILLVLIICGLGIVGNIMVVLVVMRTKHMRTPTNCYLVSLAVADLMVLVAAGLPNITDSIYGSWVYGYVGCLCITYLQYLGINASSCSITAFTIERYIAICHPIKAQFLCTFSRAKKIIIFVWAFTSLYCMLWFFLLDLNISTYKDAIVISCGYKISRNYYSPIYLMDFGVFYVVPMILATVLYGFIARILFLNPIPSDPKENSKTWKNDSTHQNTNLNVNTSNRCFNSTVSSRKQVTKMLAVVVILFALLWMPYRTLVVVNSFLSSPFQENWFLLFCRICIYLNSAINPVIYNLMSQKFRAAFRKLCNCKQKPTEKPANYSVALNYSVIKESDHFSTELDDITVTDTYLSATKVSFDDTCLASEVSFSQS
Summary of the method: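 HEK293/TRHR cells, 1500 per well, 18 h 37 °C; Ca dye 2 h 37 °C; pin-tool compound addition (agonist mode); kinetic fluorescence 3 min, 1 s reads; 15 concentrations, triplicate.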

[2] = Human pregnane X receptor (PXR) small molecule agonists, qHTS cell viability counter screen (AID 1346977); note: nearly all actives have a fitted effect of over 50% in size; note: potency is the fitted concentration of half-maximal effect
Summary of the method: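 Fluorescence read-out (CellTiter-Fluor) of viability in PXR-Luc HepG2 cells, multiplexed with the luciferase agonist read. Compounds in DMSO added after 5hr plating; 24hr total exposure at 37C, 5% CO2.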

[3] = Caspase-3/7 induction in HepG2 cells by small molecules, qHTS assay (AID 1346978); note: nearly all actives have a fitted effect of over 15% in size; note: potency is the fitted concentration of half-maximal effect
Summary of the method: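 Wild-type HepG2 cells (2,000/well) were settled 5 h at 37 C, 5% CO2, then exposed to compounds in DMSO for 17 h. Caspase-3/7 activity was read by luminescence 30 min after adding Caspase-Glo 3/7 reagent at room temperature.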

[4] = Caspase-3/7 induction in CHO-K1 cells by small molecules, qHTS cell viability counter screen (AID 1346979); note: nearly all actives have a fitted effect of over 35% in size; note: potency is the fitted concentration of half-maximal effect
Summary of the method: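 CHO-K1 wt, 1,500 cells/well; 5hr pre-incubation 37C/5% CO2; compound pin transfer (DMSO); 16hr exposure; CellTiter-Fluor added, 1hr, fluorescence read.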

[5] = Caspase-3/7 induction in CHO-K1 cells by small molecules, qHTS assay (AID 1346980); note: nearly all actives have a fitted effect of over 15% in size
Summary of the method: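 Wild-type cells were seeded at 1,500 per well and settled 5 hr at 37 C, 5% CO2, then exposed to DMSO-dissolved compounds for 17 hr. Caspase-Glo 3/7 reagent was added, and luminescence was read after 30min at room temperature.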

[6] = Caspase-3/7 induction in HepG2 cells by small molecules, qHTS cell viability counter screen (AID 1346981); note: nearly all actives have a fitted effect of over 30% in size; note: potency is the fitted concentration of half-maximal effect
Summary of the method: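 Cell viability is measured as a cytotoxicity counter screen alongside the Caspase-Glo 3/7 readout in identical wells. Wild-type HepG2 cells are treated with test compounds for 16 hr at 37 C before CellTiter-Fluor addition and a 1-hr incubation.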

[7] = biological target: Nuclear receptor subfamily 1 group I member 2 (Homo sapiens) (UniProt O75469); assay: Human pregnane X receptor (PXR) small molecule agonists, qHTS assay (AID 1346982); note: nearly all actives have a fitted effect of over 35% in size; note: potency is the fitted concentration of half-maximal effect
Sequence of Nuclear receptor subfamily 1 group I member 2 (Homo sapiens) (O75469 whole entry, looked up): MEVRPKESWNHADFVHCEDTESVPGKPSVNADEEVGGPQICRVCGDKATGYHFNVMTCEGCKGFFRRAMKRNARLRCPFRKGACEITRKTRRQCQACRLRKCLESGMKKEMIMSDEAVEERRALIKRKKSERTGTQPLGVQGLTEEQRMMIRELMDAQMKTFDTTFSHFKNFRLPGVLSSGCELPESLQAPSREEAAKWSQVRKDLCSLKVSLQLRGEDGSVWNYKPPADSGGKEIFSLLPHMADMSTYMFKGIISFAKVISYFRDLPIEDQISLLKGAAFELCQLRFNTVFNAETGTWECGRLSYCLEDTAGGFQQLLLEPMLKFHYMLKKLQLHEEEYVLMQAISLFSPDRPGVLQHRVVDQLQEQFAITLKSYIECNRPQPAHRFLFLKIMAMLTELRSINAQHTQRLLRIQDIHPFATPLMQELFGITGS
Summary of the method: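 Cells: HepG2 stably carrying PXR-Luc. Medium held 5% charcoal-stripped FBS. Compounds in DMSO added after 5 hr plating, incubated 24 hr, then luminescence quantified with ONE-Glo.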

[8] = biological target: Nuclear receptor subfamily 1 group I member 2 (Rattus norvegicus) (UniProt Q9R1A7); assay: Rat pregnane X receptor (rPXR) activation by small molecules, qHTS assay (AID 1346983); settings: rPXR luciferase reporter cells, One-Glo luminescence, 24 h; max activation: active compounds read high; note: nearly all actives have a fitted effect of over 20% in size; note: potency is the fitted concentration of half-maximal effect
Sequence of Nuclear receptor subfamily 1 group I member 2 (Rattus norvegicus) (Q9R1A7 whole entry, looked up): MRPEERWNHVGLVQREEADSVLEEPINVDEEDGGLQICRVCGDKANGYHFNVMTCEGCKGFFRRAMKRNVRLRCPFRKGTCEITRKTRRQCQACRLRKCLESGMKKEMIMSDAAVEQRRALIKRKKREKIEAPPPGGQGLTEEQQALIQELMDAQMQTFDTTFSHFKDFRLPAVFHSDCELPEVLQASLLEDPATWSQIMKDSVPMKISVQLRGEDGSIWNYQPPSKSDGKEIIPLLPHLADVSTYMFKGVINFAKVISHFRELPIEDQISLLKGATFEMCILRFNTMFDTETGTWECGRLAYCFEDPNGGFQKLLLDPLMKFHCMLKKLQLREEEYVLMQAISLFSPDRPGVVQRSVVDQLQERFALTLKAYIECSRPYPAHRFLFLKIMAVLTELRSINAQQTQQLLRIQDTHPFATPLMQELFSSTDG
Summary of the method: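 Cell-based rPXR luciferase reporter assay, 2,000 cells per well, rested 5hr at 37 C before compound addition in DMSO, then 24 hr at 37 C. One-Glo reagent was added and luminescence read after 30 min at room temperature.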

[9] = biological target: Nuclear receptor subfamily 1 group I member 2 (Homo sapiens) (UniProt O75469); assay: CYP3A4 induction through human pregnane X receptor (PXR) by small molecules, qHTS assay (AID 1346984); note: nearly all actives have a fitted effect of over 40% in size; note: potency is the fitted concentration of half-maximal effect
Summary of the method: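 Quantitative HTS in DPX-2 cells, i.e. HepG2 transfected with PXR response element and CYP3A4-promoter luciferase. Compounds in DMSO incubated 24hr at 37C; then P450-Glo CYP3A4 substrate, 3uM final, 3hr; One-Glo luminescence.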

[10] = biological target: Nuclear receptor subfamily 1 group I member 2 (Homo sapiens) (UniProt O75469); assay: Human pregnane X receptor (PXR) activation by small molecules, qHTS assay (AID 1346985); note: nearly all actives have a fitted effect of over 40% in size; note: potency is the fitted concentration of half-maximal effect
Summary of the method: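 DPX-2 cells (HepG2 co-transfected with a PXR response element and a CYP3A4-promoter luciferase construct) were seeded at 2,000 per well, rested 5 hr at 37C, then exposed to DMSO-dissolved compounds for 24 hr. Activation was read as luciferase luminescence.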

| SMILES | Potency [1] | Potency [2] | Potency [3] | Potency [4] | Potency [5] | Potency [6] | Potency [7] | Potency [8] | Potency [9] | Potency [10] | max activation [8] |
| --- | --- | --- | --- | --- | --- | --- | --- | --- | --- | --- | --- |
| C=C(C)C(=O)OCCOCCOC(=O)C(=C)C | inactive | inactive | inactive | inactive | inactive | inactive | inactive | – | – | – | – |
| CC1(C)S[C@@H]2[C@H](NC(=O)C(c3ccccc3)S(=O)(=O)O)C(=O)N2[C@H]1C(=O)O (some centres not stated) | inactive | inactive | inactive | inactive | inactive | inactive | inactive | – | – | – | – |
| O=C(/C=C/c1ccccc1)OCCc1ccccc1 | inactive | inactive | inactive | inactive | inactive | inactive | inactive | – | – | – | – |
| Cc1cc(O)c(C)c(C)c1O | inactive | inactive | inactive | inactive | inactive | inactive | inactive | – | – | – | – |
| CC(C)c1nc(CN(C)C(=O)N[C@H](C(=O)N[C@@H](Cc2ccccc2)C[C@H](O)[C@H](Cc2ccccc2)NC(=O)OCc2cncs2)C(C)C)cs1 | inactive | 9.44 µM (active) | inactive | 23.7 µM (active) | inactive | 21.1 µM (active) | 5.96 µM (active) | – | – | – | – |
| O=C(Cn1ccnc1[N+](=O)[O-])NCCO | inactive | inactive | inactive | inactive | inactive | inactive | inactive | – | – | – | – |
| C=CCc1ccccc1OCC(O)CNC(C)C (configuration not stated) | inactive | inactive | inactive | inactive | inactive | inactive | inactive | – | – | – | – |
| CCCCCCCCCCCCCCN(CCO)CCO | inactive | 61.1 µM (active) | 30.6 µM (active) | 27.3 µM (active) | inactive | 68.6 µM (active) | 12.2 µM (active) | – | – | – | – |
| CC(=O)Nc1cc(S(=O)(=O)O)cc2cc(S(=O)(=O)O)c(N=Nc3ccccc3)c(O)c12 | inactive | 21.7 µM (active) | inactive | 27.3 µM (active) | inactive | 24.3 µM (active) | inactive | – | – | – | – |
| CCC1(CO)COCOC1 | inactive | inactive | inactive | inactive | inactive | inactive | inactive | – | – | – | – |
| CCC(=O)OC | inactive | inactive | inactive | inactive | inactive | inactive | inactive | – | – | – | – |
| CC(CCC(=O)O)C(=O)O (configuration not stated) | inactive | inactive | inactive | inactive | inactive | inactive | inactive | – | – | – | – |
| C=C1C[C@@]23CC[C@H]4[C@@](C)(CCC[C@@]4(C)C(=O)O[C@@H]4O[C@H](CO)[C@@H](O)[C@H](O)[C@H]4O)[C@@H]2CC[C@]1(O[C@@H]1O[C@H](CO)[C@@H](O)[C@H](O[C@@H]2O[C@H](CO)[C@@H](O)[C@H](O)[C@H]2O)[C@H]1O[C@@H]1O[C@H](CO)[C@@H](O)[C@H](O)[C@H]1O)C3 | inactive | inactive | inactive | inactive | inactive | inactive | inactive | – | – | – | – |
| NC(=O)c1ccncc1 | inactive | inactive | inactive | inactive | inactive | inactive | inactive | – | – | – | – |
| FC(F)(F)c1ccccc1Cl | inactive | inactive | inactive | inactive | inactive | inactive | inactive | – | – | – | – |
| C/C=C/C=C/C=O | inactive | inactive | inactive | inactive | inactive | inactive | inactive | – | – | – | – |
| CCCCCCCCC(CCCCCC)C(=O)O (configuration not stated) | inactive | inactive | inactive | inactive | inactive | inactive | inactive | – | – | – | – |
| C1COC1 | inactive | inactive | inactive | inactive | inactive | inactive | inactive | – | – | – | – |
| C(=C\c1ccccc1)/c1ccccc1 | inactive | inactive | inactive | inactive | inactive | inactive | inactive | – | – | – | – |
| C=C(C)CCCC(C)CCO (configuration not stated) | inactive | inactive | inactive | inactive | inactive | inactive | 54.5 µM (active) | – | – | – | – |
| CCC(C)COC(=O)CC(C)C (configuration not stated) | inactive | inactive | inactive | inactive | inactive | inactive | inactive | – | – | – | – |
| CCCCCC[C@@H](O)C/C=C\CCCCCCCC(=O)OCC(O)CO (some centres not stated) | inactive | inactive | inactive | inactive | inactive | inactive | 34.4 µM (active) | – | – | – | – |
| O=C1c2ccccc2C(=O)C1c1ccc(Br)cc1 | inactive | inactive | inactive | inactive | inactive | inactive | – | 11.2 µM (active) | 25.1 µM (active) | 7.08 µM (active) | – |
| C[C@]1(Cn2ccnn2)[C@H](C(=O)O)N2C(=O)C[C@H]2S1(=O)=O | inactive | inactive | inactive | inactive | inactive | inactive | inactive | – | inactive | inactive | -2% |
| CCOC(C)=O | inactive | inactive | inactive | inactive | inactive | – | inactive | – | inactive | inactive | -1.67% |
| CC(C)=CCC/C(C)=C/CC/C(C)=C/C(=O)OCC(=O)[C@@]1(O)CC[C@H]2[C@@H]3CCC4=CC(=O)C=C[C@]4(C)[C@H]3[C@@H](O)C[C@@]21C | inactive | inactive | inactive | 18.8 µM (active) | inactive | – | 1.88 µM (active) | – | – | – | – |
| CC(C)=CCC1C(=O)N(c2ccccc2)N(c2ccccc2)C1=O | inactive | inactive | inactive | inactive | inactive | inactive | 29.8 µM (active) | 28.2 µM (active) | 5.01 µM (active) | – | – |
